PP5 inh: blocks human protein phosphatase 5 activity | purified PP5c, OMFP substrate fluorescence | AID 1987 | inhibition, % at 6.7 µM | P53041 | hit rate 0.18% among 320,000;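 active means inhibition above the campaign's mean inhibition across all tested compounds plus 3 SD, cut at about 9.5% in these data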;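 further: 0% = DMSO only and 100% = 100 µM cantharidin control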
CSC inhib: blocks cancer stem cells. cancer stem cell-like cells viability, luminescence. inhibition, % at 7.5 µM. hit rate 1.1% among 300,000. AID 2717; in the data active means inhibition above about 75%; tested in HMLE shEcad cells
ALR inh: human ALR oxidase inhibition via reduced H2O2; P55789; purified ALR, DTT oxidation, H2O2 HRP-luminol luminescence; inhibition, % (test concentration not listed); hit rate 3.8% among 290,000;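 active means mean replicate inhibition above about 79%, with every replicate also reaching it, limit read from the data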
Target sequence (P55789 whole entry, looked up): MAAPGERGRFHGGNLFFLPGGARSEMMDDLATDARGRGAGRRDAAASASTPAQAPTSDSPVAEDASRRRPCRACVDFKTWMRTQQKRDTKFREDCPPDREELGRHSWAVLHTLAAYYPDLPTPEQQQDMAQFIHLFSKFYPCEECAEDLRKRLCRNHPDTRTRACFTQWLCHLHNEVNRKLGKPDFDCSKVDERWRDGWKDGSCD
Calb FLC: C. albicans growth modulation with fluconazole; hit rate 0.57% among 300,000; growth inhibition, % (no concentration beside the values); C. albicans CaCi-2 (fluconazole-resistant clinical isolate) + fluconazole, Alamar Blue growth, 48 h; AID 1979;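 active means growth inhibition above about 58% in most replicates, limit read from the data, passing the limit was not always enough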;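 further: all wells also contain fluconazole at 8 µg/ml as a sub-toxic cotreatment; 0% = median of DMSO wells and 100% = median of geldanamycin control wells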
PP1 counter: blocks human PP1-alpha phosphatase, a PP5 counter-screen; AID 2235; P62136; hit rate 0.9% among 320,000; inhibition, % at 6.7 µM; purified PP1alpha, OMFP fluorescence;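 active means inhibition above the mean inhibition of all tested compounds plus 3 SD, computed separately for each screening campaign, cut at about 15% in these data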
Target sequence (P62136 whole entry, looked up): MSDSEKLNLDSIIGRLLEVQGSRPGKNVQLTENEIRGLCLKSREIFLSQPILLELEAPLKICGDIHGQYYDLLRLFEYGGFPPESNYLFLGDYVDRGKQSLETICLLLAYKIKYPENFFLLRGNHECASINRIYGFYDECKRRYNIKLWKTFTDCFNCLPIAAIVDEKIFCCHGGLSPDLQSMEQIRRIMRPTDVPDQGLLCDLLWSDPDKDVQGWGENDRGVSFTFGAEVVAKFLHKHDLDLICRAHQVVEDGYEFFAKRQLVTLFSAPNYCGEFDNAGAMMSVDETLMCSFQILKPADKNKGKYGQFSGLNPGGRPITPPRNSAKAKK
PP1 confirm: human PP1 phosphatase inhibition, confirmation | shares compounds with PP1 counter | purified PP1alpha, OMFP substrate fluorescence | inhibition, % at 6.7 µM | hit rate 52% among 1,900 | AID 2358;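 active means mean PP1 inhibition above a set limit taken from the earlier primary screen, cut at about 15% in these data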
PP5 counter: PP5 phosphatase inhibition, counter-screen for PP1 inhibitors; shares compounds with PP1 counter; purified PP5c, OMFP fluorescence; inhibition, % at 6.7 µM; hit rate 4% among 1,900;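 active means mean PP5 inhibition over triplicate wells above about 9.5% taken from the earlier PP1 screen, limit read from the data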
Active calls of the source: *; ? = inconclusive; . = no result shown. Most compounds without a hit are left out; they make up all but 5.4% or so of the library.

SMILES | PP5 inh | CSC inhib | ALR inh | Calb FLC | PP1 counter | PP1 confirm | PP5 counter
CCOC(=O)C1CCN(C(=O)c2ccc(OCC(=O)N3CCOCC3)c(OC)c2)CC1 | 0 | -13 | -1 | -12 | -4 | . | .
CCCCN(C(=O)CCC(=O)OCC(=O)NCc1ccccc1)c1c(N)n(CCC)c(=O)[nH]c1=O | 2 | 1 | -2 | . | 0 | . | .
Cc1ccc(NC(=O)C(OC(=O)c2ccc(C=O)cc2)c2ccccc2)cc1Cl (stereo not drawn) | 2 | -7 | -2 | 24 | 22* | 12 | -3
CSc1nnc(N2C(=O)C(O)=C(C(=O)c3ccc(C)o3)C2c2ccc(C)cc2)s1 (stereo not drawn) | 2 | -4 | 5 | 0 | 30* | 25* | -2
Clc1cccc(CSC2=NCCCN2)c1 | -7 | 9 | -1 | -19 | -4 | . | .
Cc1sc(NC(=O)C2C3CCC(O3)C2C(=O)O)nc1-c1ccc(CC(C)C)cc1 (stereo not drawn) | 79* | 20 | . | 11 | 78* | 35* | 38*
Fc1ccc(C(c2nnnn2C2CCCC2)N2CCN(Cc3ccccc3)CC2)cc1 (stereo not drawn) | . | . | . | -8 | . | . | .
CC1Cc2cc(/C=C3/SC(=S)NC3=O)ccc2O1 (stereo not drawn) | 0 | 57 | ? | 0 | 7 | . | .
O=C(Nc1nnc(-c2ccccc2)o1)c1nc2ccccc2s1 | -1 | 35 | 43 | 23 | 25* | 28* | -8
CCOC(=O)c1cc(NC(=O)C2C3CCC(O3)C2C(=O)O)cc(C(=O)OCC)c1 (stereo not drawn) | 65* | . | . | 0 | 57* | 13 | 19*
O=S(=O)(O)c1cccc2c(N=Nc3ccc(O)c4ncccc34)cccc12 | 1 | -6 | 33 | 84* | 47* | 19* | -2
Cc1sc2nc(CN3CCCC3)nc(N3CCN(S(=O)(=O)c4cccs4)CC3)c2c1C | 1 | -11 | -1 | -14 | 27* | 13 | 0
Cc1oc(-c2ccc(Cl)cc2)nc1CN1CCC(C(=O)NCc2ccco2)CC1 | -1 | -8 | -7 | -16 | -2 | . | .
N#CCC(=O)NNC(=S)NC(=O)C(c1ccccc1)c1ccccc1 | -2 | -4 | 16 | -6 | -2 | . | .
COc1ccc(C(=O)CSc2nc(N)nc(SC)c2C#N)cc1 | 2 | -7 | -3 | 6 | 27* | 28* | 0
CCc1ccc(NC(=O)CSc2nnc(CC)c(CC)n2)cc1 | 1 | -14 | -12 | 4 | -5 | . | .
CCCCCCn1c(N2CCN(c3ccccc3)CC2)nc2c1c(=O)[nH]c(=O)n2C | 1 | -9 | 8 | -1 | 4 | . | .
CCOCCCNC(=O)C(NC(=O)Cc1cccs1)c1ccc(C)cc1 (stereo not drawn) | 2 | -14 | . | -5 | -3 | . | .
CCC1(c2ccccc2)NC(=O)N(CC(=O)Nc2cc(S(=O)(=O)N3CCCCC3)ccc2OC(C)C)C1=O (stereo not drawn) | 0 | 6 | -1 | 3 | 18* | 2 | 4
Cc1cccc(N2CCN(S(=O)(=O)c3ccc4c(c3)CC(=O)N4C)CC2)c1C | 1 | 3 | -1 | -17 | 18* | 8 | 3
CN1CCN(C(c2ccc(Cl)cc2)c2cc(Cl)c3cccnc3c2O)CC1 (stereo not drawn) | 2 | -16 | -2 | -6 | 22* | -3 | 1
O=C(COc1coc(CN2CCCc3ccccc32)cc1=O)Nc1ccc([N+](=O)[O-])cc1 | -2 | 9 | . | -8 | 21* | 4 | -4
CC(=O)c1ccc(N2CCN(C3CCC(C(C)(C)C)CC3)CC2)cc1 (stereo not drawn) | 3 | 41 | -3 | -4 | 0 | . | .
O=C(O)C1Nc2c(Cl)cc(Cl)cc2C2C=CCC12 (stereo not drawn) | 0 | -38 | 48 | 3 | 24* | 4 | -2
COc1ccc(Nc2nc(N)c([N+](=O)[O-])c(N3CCOCC3)n2)cc1 | 1 | 6 | 1 | 1 | -2 | . | .
SMILES | PP5 inh | CSC inhib | ALR inh | Calb FLC | PP1 counter | PP1 confirm | PP5 counter
CCC(=O)NC(=S)Nc1c(C)cc(Br)cc1C | 2 | -3 | -2 | 3 | -1 | . | .
COc1ccc(CNC(=O)c2c([S-])n(-c3ccc(C)cc3)c3cccc[n+]23)cc1 | 1 | -13 | 3 | 15 | -4 | . | .
Cc1cc(C)c(S(=O)(=O)Nc2ccc(O)c(Sc3ncn[nH]3)c2)cc1C | 4 | . | 49 | 10 | -1 | . | .
COc1ccc(Sc2nc(-c3ccccn3)ncc2OC)cc1 | 6 | -7 | ? | 2 | 57* | 56* | -1
CCOC(=O)Cc1csc(NC(=O)c2cc(C)cc(C)c2)n1 | -2 | -1 | -3 | -14 | 0 | . | .
COc1ccccc1N1CCN(C(=O)C(=O)c2cn(CC(=O)N3CCOCC3)c3ccccc23)CC1 | 1 | -2 | 6 | -8 | -1 | . | .
COc1cnc(-c2ccccn2)nc1Sc1ccccc1 | 11* | 17 | 96* | 18 | 55* | 48* | -1
CCN(CC)c1ccc([N+](=O)[O-])cc1C(=O)N1CCOCC1 | 3 | 8 | 2 | 8 | -3 | . | .
N#C/C(=C\c1ccc(N2CCOCC2)o1)c1ccccc1 | 0 | 14 | . | -22 | 0 | . | .
COc1cnc(-c2ccccn2)nc1Sc1ccc(F)cc1 | 7 | 1 | 5 | ? | 43* | 51* | 0
Cc1ccc(NC(=O)c2cc3ccccc3cc2O)cc1 | 0 | 26 | . | -4 | 0 | . | .
Cc1ccc(C)c(Cn2nnc3c(=O)[nH]c(C(=O)NCc4ccco4)nc32)c1 | 1 | . | 74 | 0 | 19* | 4 | -5
COc1ccc(CC(=O)N(C)CC(=O)Nc2ccccc2Cl)cc1S(=O)(=O)N1CCOCC1 | 2 | -3 | . | . | -5 | . | .
NC(=O)c1oc2ccccc2c1NC(=O)c1nc2ccccc2s1 | -3 | 7 | 1 | 1 | 25* | 16* | -6
O=C(NCc1cccs1)c1nc2c(nnn2Cc2ccc(F)cc2)c(=O)[nH]1 | 2 | . | 18 | 46 | 11 | . | .
Oc1cccc2cc3cccc(O)c3c(O)c12 | -1 | 2 | -10 | . | 35* | 24* | -3
CCCn1c(C)cc(C(=O)COC(=O)c2nccnc2N)c1C | 1 | 3 | -1 | -11 | 0 | . | .
CCc1c(C)nc2cc(-c3ccc(OC)c(OC)c3)nn2c1N1CCC(C)CC1 | 3 | 11 | -16 | ? | -6 | . | .

Screening results from PubChem.
